Among all 5,500 compounds or so, about 2,000 (36%) were called active. Roughly 18% stayed inconclusive and do not appear here. No stated cut-off is given here; in the data, active means normalized growth mostly below about 0.91 (no sharp cut-off); inconclusive means no clear call, values can overlap the other calls; inactive means mostly above about 0.92. The list shows a part of the results.
Experiment: chemical genetic growth profiling, strain panel (AID 1159580);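 further: tested at 20 µM; growth read once vehicle control cultures reached saturation at 30 °C; 1 = growth at the plate median or of vehicle wells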
Conditions: S. cerevisiae deletion strains, growth OD

Measured: normalized growth

COc1cc2c(cc1OC)[C@@H]1C(=O)c3ccc(O)c(CC=C(C)C)c3O[C@@H]1CO2
inactive: locus YAL026C, strain drs2, stronger effect = lower value 1.01 | locus YAL030W, strain snc1, stronger effect = lower value 1.03 | locus YBL061C, strain skt5, stronger effect = lower value 0.958 | locus YBR009C, strain hhf1, stronger effect = lower value 1.03 | locus YBR021W, strain FUR4, stronger effect = lower value 0.989 | locus YBR023C, strain chs3, stronger effect = lower value 0.987 | locus YBR171W, strain sec66, stronger effect = lower value 0.998 | locus YBR229C, strain ROT2, stronger effect = lower value 0.986 | locus YBR231C, strain swc5, stronger effect = lower value 1.01 | locus YCL011C, strain gbp2, stronger effect = lower value 1.06 | locus YCL016C, strain dcc1, stronger effect = lower value 0.965 | locus YCL029C, strain bik1, stronger effect = lower value 0.984 | locus YCL061C, strain MRC1, stronger effect = lower value 0.985 | locus YCL069W, strain vba3, stronger effect = lower value 1 | locus YCR088W, strain abp1, stronger effect = lower value 1 | locus YDL005C, strain med2, stronger effect = lower value 1.05 | locus YDL035C, strain GPR1, stronger effect = lower value 1.02 | locus YDL040C, strain nat1, stronger effect = lower value 0.975 | locus YDL074C, strain BRE1, stronger effect = lower value 0.961 | locus YDL101C, strain DUN1, stronger effect = lower value 0.969 | locus YDL134C, strain PPH21, stronger effect = lower value 0.967 | locus YDL185W, strain tfp1, stronger effect = lower value 0.974 | locus YDL192W, strain arf1, stronger effect = lower value 1.03 | locus YDR001C, strain nth1, stronger effect = lower value 1.01 | locus YDR069C, strain doa4, stronger effect = lower value 1.08 | locus YDR101C, strain arx1, stronger effect = lower value 1.05 | locus YDR137W, strain rgp1, stronger effect = lower value 1.02 | locus YDR159W, strain sac3, stronger effect = lower value 1.07 | locus YDR162C, strain NBP2, stronger effect = lower value 0.978 | locus YDR195W, strain ref2 0.963 | locus YDR297W, strain sur2, stronger effect = lower value 1.05 | locus YDR318W, strain mcm21, stronger effect = lower value 1.01 | locus YDR334W, strain swr1, stronger effect = lower value 1 | locus YDR335W, strain msn5, stronger effect = lower value 1.02 | locus YDR388W, stronger effect = lower value 0.982 | locus YDR392W, strain spt3, stronger effect = lower value 0.91 | locus YDR502C, strain sam2, stronger effect = lower value 0.971 | locus YEL003W, strain gim4, stronger effect = lower value 1.03 | locus YEL037C, strain rad23, stronger effect = lower value 1.03 | locus YEL061C, strain CIN8 (second series), stronger effect = lower value 1.06 | locus YEL061C, strain CIN8, stronger effect = lower value 0.992 | locus YER015W, strain faa2, stronger effect = lower value 1.01 | locus YER016W, strain bim1, stronger effect = lower value 1.07 | locus YER110C, stronger effect = lower value 0.966 | locus YER111C, strain swi4, stronger effect = lower value 1.02 | locus YER155C, strain BEM2 (second series), stronger effect = lower value 0.979 | locus YER155C, strain BEM2, stronger effect = lower value 0.982 | locus YER167W, strain BCK2, stronger effect = lower value 0.998 | locus YFR010W, strain ubp6, stronger effect = lower value 1.01 | locus YGL078C, strain dbp3, stronger effect = lower value 1.02 | locus YGL086W, strain mad1, stronger effect = lower value 1.02 | locus YGL167C, strain pmr1, stronger effect = lower value 0.988 | locus YGL173C, strain kem1, stronger effect = lower value 1.01 | locus YGL227W, strain vid30, stronger effect = lower value 0.997 | locus YGL240W, strain doc1, stronger effect = lower value 1.03 | locus YGL248W, strain PDE1, stronger effect = lower value 0.932 | locus YGL253W, strain hxk2, stronger effect = lower value 1.02 | locus YGR078C, strain PAC10, stronger effect = lower value 0.975 | locus YGR135W, strain pre9, stronger effect = lower value 0.952 | locus YGR229C, strain SMI1, stronger effect = lower value 1.19 | locus YGR252W, strain gcn5, stronger effect = lower value 0.999 | locus YHR013C, strain ard1, stronger effect = lower value 1.02 | locus YHR027C, strain rpn1, stronger effect = lower value 1.03 | locus YHR030C, strain SLT2, stronger effect = lower value 0.994 | locus YHR079C, strain IRE1 (second series), stronger effect = lower value 1 | locus YHR094C, strain hxt1, stronger effect = lower value 0.988 | locus YHR129C, strain ARP1, stronger effect = lower value 0.984 | locus YHR142W, strain chs7, stronger effect = lower value 1.02 | locus YHR200W, strain rpn10, stronger effect = lower value 1 | locus YIL066C, strain RNR3, stronger effect = lower value 0.981 | locus YIL073C, strain SPO22, stronger effect = lower value 0.913 | locus YIL125W, strain kgd1, stronger effect = lower value 0.994 | locus YIR030C, strain dcg1, stronger effect = lower value 0.981 | locus YJL092W, strain hpr5, stronger effect = lower value 1 | locus YJL095W, strain BCK1 (second series), stronger effect = lower value 1.02 | locus YJL095W, strain BCK1, stronger effect = lower value 0.953 | locus YJL115W, strain asf1, stronger effect = lower value 1.06 | locus YJL134W, strain LCB3, stronger effect = lower value 0.978 | locus YJL154C, strain vps35, stronger effect = lower value 1.01 | locus YJL164C, strain tpk1, stronger effect = lower value 1.02 | locus YJL166W, strain qcr8, stronger effect = lower value 1.06 | locus YJL168C, strain set2, stronger effect = lower value 0.979 | locus YJL187C, strain SWE1 (second series), stronger effect = lower value 0.951 | locus YJR043C, strain POL32, stronger effect = lower value 1.05 | locus YKL009W, strain mrt4, stronger effect = lower value 0.93 | locus YKL068W, stronger effect = lower value 0.969 | locus YKL085W, strain MDH1 (second series), stronger effect = lower value 0.963 | locus YKL085W, strain MDH1, stronger effect = lower value 0.963 | locus YKL160W, strain elf1, stronger effect = lower value 1.02 | locus YKR001C, strain vps1, stronger effect = lower value 1.02 | locus YKR026C, strain gcn3, stronger effect = lower value 1 | locus YKR091W, strain srl3, stronger effect = lower value 1.03 | locus YLL001W, strain dnm1, stronger effect = lower value 1 | locus YLL026W, stronger effect = lower value 1.03 | locus YLR027C, strain aat2, stronger effect = lower value 1.07 | locus YLR039C, strain RIC1, stronger effect = lower value 0.925 | locus YLR058C, strain SHM2, stronger effect = lower value 0.98 | locus YLR102C, strain apc9, stronger effect = lower value 0.991 | locus YLR221C, strain rsa3, stronger effect = lower value 1.04 | locus YLR258W, strain gsy2, stronger effect = lower value 1.06 | locus YLR262C, strain YPT6 (second series), stronger effect = lower value 0.97 | locus YLR262C, strain YPT6, stronger effect = lower value 0.906 | locus YLR268W, strain sec22, stronger effect = lower value 1.02 | locus YLR320W, strain mms22, stronger effect = lower value 0.961 | locus YLR330W, strain CHS5, stronger effect = lower value 0.99 | locus YLR342W, strain FKS1 (second series), stronger effect = lower value 1.06 | locus YLR342W, strain FKS1, stronger effect = lower value 1.02 | locus YLR357W, strain rsc2, stronger effect = lower value 1.05 | locus YLR370C, strain arc18, stronger effect = lower value 1 | locus YLR371W, strain rom2, stronger effect = lower value 1.02 | locus YLR384C, strain iki3, stronger effect = lower value 0.971 | locus YLR418C, strain cdc73, stronger effect = lower value 1 | locus YML016C, strain PPZ1, stronger effect = lower value 1 | locus YML032C, strain rad52, stronger effect = lower value 1.01 | locus YML120C, strain ndi1, stronger effect = lower value 0.976 | locus YML124C, strain tub3, stronger effect = lower value 0.989 | locus YMR058W, strain fet3, stronger effect = lower value 1 | locus YMR078C, strain ctf18, stronger effect = lower value 1.01 | locus YMR125W, strain sto1, stronger effect = lower value 1.01 | locus YMR129W, stronger effect = lower value 1.01 | locus YMR205C, strain PFK2, stronger effect = lower value 1.02 | locus YMR223W, strain ubp8, stronger effect = lower value 0.995 | locus YMR231W, strain pep5, stronger effect = lower value 0.959 | locus YMR307W, strain GAS1, stronger effect = lower value 1.1 | locus YNL067W, strain RPL9B, stronger effect = lower value 0.958 | locus YNL071W, strain lat1, stronger effect = lower value 1.02 | locus YNL128W, strain TEP1, stronger effect = lower value 0.966 | locus YNL209W, strain ssb2, stronger effect = lower value 1.05 | locus YNL233W, strain BNI4, stronger effect = lower value 0.947 | locus YNL248C, strain rpa49, stronger effect = lower value 1.01 | locus YNL250W, strain rad50, stronger effect = lower value 0.923 | locus YNL271C, strain bni1, stronger effect = lower value 1 | locus YNL298W, strain CLA4, stronger effect = lower value 0.959 | locus YNL307C, strain MCK1, stronger effect = lower value 0.967 | locus YNL322C, strain KRE1 (second series), stronger effect = lower value 1.04 | locus YNL322C, strain KRE1, stronger effect = lower value 0.985 | locus YNR049C, strain mso1, stronger effect = lower value 0.999 | locus YNR052C, strain pop2, stronger effect = lower value 0.986 | locus YOL012C, strain htz1 0.715 | locus YOL147C, strain pex11, stronger effect = lower value 0.987 | locus YOR001W, strain rrp6, stronger effect = lower value 1.05 | locus YOR061W, strain CKA2, stronger effect = lower value 0.99 | locus YOR069W, strain VPS5, stronger effect = lower value 0.98 | locus YOR070C, strain gyp1, stronger effect = lower value 1.02 | locus YOR080W, strain dia2, stronger effect = lower value 1.07 | locus YOR083W, strain WHI5, stronger effect = lower value 1 | locus YOR136W, strain idh2, stronger effect = lower value 0.98 | locus YOR144C, strain elg1, stronger effect = lower value 0.993 | locus YOR184W, strain ser1, stronger effect = lower value 1.08 | locus YOR265W, strain rbl2, stronger effect = lower value 1 | locus YOR270C, strain vph1, stronger effect = lower value 0.971 | locus YOR290C, strain snf2, stronger effect = lower value 1.01 | locus YOR316C, strain cot1, stronger effect = lower value 0.966 | locus YPL051W, strain arl3, stronger effect = lower value 1 | locus YPL055C, strain LGE1, stronger effect = lower value 1.01 | locus YPL078C, strain atp4, stronger effect = lower value 1.01 | locus YPL106C, strain sse1, stronger effect = lower value 1.11 | locus YPR119W, strain clb2, stronger effect = lower value 0.986 | locus YPR141C, strain kar3, stronger effect = lower value 1.01 | locus YPR163C, strain tif3, stronger effect = lower value 1.01 | locus YPR167C, strain met16, stronger effect = lower value 0.987 | strain wtn01, stronger effect = lower value 1.04
active: locus YAL021C, strain ccr4, stronger effect = lower value 1.12 [resistant] | locus YBR279W, strain paf1, stronger effect = lower value 1.12 [resistant] | locus YJL129C, strain trk1, stronger effect = lower value 1.17 [resistant] | locus YJL187C, strain SWE1, stronger effect = lower value 1.1 [resistant] | locus YLL041C, strain sdh2, stronger effect = lower value 1.09 [resistant] | locus YOR106W, strain vam3, stronger effect = lower value 1.13 [resistant] | locus YPL240C, strain hsp82, stronger effect = lower value 1.11 [resistant]

From PubChem BioAssay AID1159580 (chemical genetic matrix, 2015)
